# PubChem BioAssay (NCATS)
# Inconclusive results are not listed. Active and inactive are the calls of the source. Unless noted, the rule behind the calls is not given here.
# Columns and labels:
# [1] = qHTS profiling of the MIPE4 collection as inhibitors of Plasmodium falciparum (DD2) proliferation (AID 743345); conditions: P. falciparum Dd2 in erythrocytes, SYBR Green DNA, 72 h; at 28.5 µM (top of the series) unless noted
# How it was run: (§1)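 Erythrocytes infected with P. falciparum (0.3% parasitemia, 2.5% hematocrit) incubated with compounds 72 h at 37 C, 5% CO2. Lysis with saponin/Triton buffer containing SYBR Green I, overnight at room temperature in the dark; DNA fluorescence (485/535 nm) normalised to 0.29 uM artemisinin and DMSO.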
# [2] = qHTS profiling of the MIPE4 collection as inhibitors of Plasmodium falciparum (DD2) proliferation (Rep 2) (AID 743346); conditions: P. falciparum Dd2 in erythrocytes, SYBR Green DNA, 72 h; at 28.5 µM (top of the series) unless noted
# How it was run: as §1
# [3] = qHTS profiling of the MIPE4 collection as inhibitors of Plasmodium falciparum (HB3) proliferation (AID 743347);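 note: plate controls were DMSO vehicle wells for no effect and artemisinin wells for full effect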; conditions: P. falciparum HB3 in erythrocytes, SYBR Green DNA, 72 h; at 28.5 µM (top of the series) unless noted
# How it was run: as §1
# [4] = High-throughput drug toxicity screening in the BPDCN cell line Gen2.2 (AID 1224824); conditions: Gen2.2 BPDCN cells; at 45.8 µM (top of the series) unless noted;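 note: cells exposed to compounds for 48 h before reading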
# How it was run: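 Gen2.2 cells (500/well) in phenol red-free RPMI with 10% FBS were exposed to compounds for 48 h at 37 °C, 5% CO2. Viability was read by CellTiter-Glo luminescence and normalized to DMSO (100%) and 9.2 uM bortezomib (0%).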
# [5] = High-throughput drug toxicity screening in the BPDCN cell line Cal-1 (AID 1224825); conditions: Cal-1 BPDCN cell viability, qHTS; at 45.8 µM (top of the series) unless noted
# How it was run: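 Cal-1 cells, 500 per well in phenol-red-free RPMI with 10% FBS, exposed to compounds for 48 hours at 37C, 5% CO2. Viability read by CellTiter-Glo luminescence; percent activity normalized to DMSO (100%) and 9.2 uM bortezomib final (0%).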
# [6] = qHTS assay for measurement of the activity of small molecule inhibitors on Zika virus induced Caspase-3 activity in human iPSC derived neural progenitor cells (hNPCs) (AID 1224857; active = well fitted curve in the direction sought with a large enough effect; an effect the other way counts as inactive or inconclusive; note: % of control where 0% means no effect; nearly all actives have a fitted effect of over 65% in size)
# How it was run: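 Percent inhibition of virus-induced caspase-3/7 luminescence (Caspase-Glo), scaled between uninfected cells and Zika-infected cells. hNPCs received compound 1 hr before ZIKV at 2 FFU/cell, with 6 hours infection at 37 C.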
# [7] = qHTS assay for measurement of the activity of small molecule inhibitors on Zika virus induced Caspase-3 activity in human astrocytoma cells (AID 1224859; active = well fitted curve in the direction sought with a large enough effect; an effect the other way counts as inactive or inconclusive;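 note: plate controls were ZIKV-infected untreated cells for no effect and uninfected cells for full effect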)
# How it was run: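 Luminescent caspase-3/7 read-out (30 min reagent, room temperature) in human SNB-19 cells infected 6 h with ZIKV (2 FFU/cell) after 1 h compound pre-incubation; Data were normalised to uninfected and infected wells.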
# [8] = qHTS Screen of the MIPE 4.0 Collection Against Ewings Sarcoma (TC71) (AID 1259253; active = well fitted curve in the direction sought with a large enough effect; an effect the other way counts as inactive or inconclusive; note: nearly all actives have a fitted effect of over 40% in size; note: potency is the fitted concentration of half-maximal effect)
# How it was run: (§2)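 Log-phase cells in RPMI with 5% FBS attached for 4 h, then received compounds as a titration for 48 h at 37C, 5% CO2. Viability was read by CellTiter-Glo luminescence and normalized to DMSO and no-cell wells.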
# [9] = qHTS Screen of the MIPE 4.0 Collection Against Ewings Sarcoma (TC32) (AID 1259256; active = well fitted curve in the direction sought with a large enough effect; an effect the other way counts as inactive or inconclusive; note: nearly all actives have a fitted effect of over 45% in size; note: potency is the fitted concentration of half-maximal effect)
# How it was run: as §2
# [10] = qHTS Screen of the MIPE 4.0 Collection Against Ewings Sarcoma (EW8) (AID 1259255; active = well fitted curve in the direction sought with a large enough effect; an effect the other way counts as inactive or inconclusive; note: nearly all actives have a fitted effect of over 35% in size; note: potency is the fitted concentration of half-maximal effect;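 for viability: 100% = DMSO-treated cells and 0% = medium-only wells without cells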)
# How it was run: as §2
# [11] = qHTS profiling of the MIPE4 collection as inhibitors of Plasmodium falciparum (3D7) proliferation (AID 743344);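 note: scaled between DMSO vehicle wells and 0.29 µM artemisinin as full inhibition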; conditions: P. falciparum 3D7 in erythrocytes, SYBR Green DNA fluorescence, 72 h; at 28.5 µM (top of the series) unless noted
# How it was run: as §1
# [12] = qHTS profiling for inhibitors of Plasmodium falciparum (HB3) proliferation (AID 743324; active = well fitted curve in the direction sought with a large enough effect; an effect the other way counts as inactive or inconclusive;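 note: 100% = DMSO vehicle wells and 0% = artemisinin-treated control wells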); conditions: Plasmodium falciparum HB3 blood-stage proliferation; at 28.7 µM (top of the series)
# How it was run: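 P. falciparum HB3 grown in erythrocytes (0.3% parasitemia, 2.5% hematocrit final) with compound for 72 h at 37 C, 5% CO2. Parasite DNA detected by SYBR Green after saponin/triton lysis overnight; normalized to 0.29 uM artemisinin and DMSO.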
# [13] = Identifying Small Molecule Inhibitors of Pancreatic Cancer Stem Cells (SN12C, Adherent) (AID 1259358; active = well fitted curve in the direction sought with a large enough effect; an effect the other way counts as inactive or inconclusive;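 note: cell survival measured after 48 h of compound exposure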; note: potency is the fitted concentration of half-maximal effect)
# How it was run: (§3)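 Spheroids grown 14 days in stem cell media on hydrogel-coated nonadherent plates; 2D lines seeded directly. Compounds added after 4 h attachment, 48 h at 37C, 5% CO2; CellTiter-Glo luminescence normalized to DMSO (no inhibition) and no-cell wells (full inhibition).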
# [14] = Identifying Small Molecule Inhibitors of Pancreatic Cancer Stem Cells (Panc1, Spheroid) (AID 1259359; active = well fitted curve in the direction sought with a large enough effect; an effect the other way counts as inactive or inconclusive;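 note: potency is the fitted concentration of half-maximal effect; compound exposure lasted 48 h before reading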); conditions: Panc1 spheroid cancer stem cell viability
# How it was run: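 Spheroids grown 14 days in stem cell media on nonadherent hydrogel before screening; cells attached 4 h, then compound exposure 48 h at 37C, 5% CO2. CellTiter-Glo luminescence normalized to DMSO (no inhibition) and no-cell wells (full inhibition).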
# [15] = Identifying Small Molecule Inhibitors of Pancreatic Cancer Stem Cells (A278, Adherent) (AID 1259361; active = well fitted curve in the direction sought with a large enough effect; an effect the other way counts as inactive or inconclusive; note: nearly all actives have a fitted effect of over 35% in size;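 for viability (% of control): 100% = DMSO-treated cells and 0% = cell-free media-only wells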)
# How it was run: as §3
# [16] = Identifying Small Molecule Inhibitors of Pancreatic Cancer Stem Cells (Panc1, Adherent) (AID 1259362; active = well fitted curve in the direction sought with a large enough effect; an effect the other way counts as inactive or inconclusive; note: potency is the fitted concentration of half-maximal effect;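 for viability, % of control: compound exposure lasted 48 h before the viability read; plate controls were DMSO-treated cells for no effect and cell-free media wells for full effect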); conditions: Potency: viability
# How it was run: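 Luminescent ATP readout (CellTiter-Glo) quantifies surviving cells after a 48 h drug incubation. Normalization uses DMSO wells as no inhibition and media-only wells as full inhibition; bortezomib served as positive control.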
# [17] = Identifying Small Molecule Inhibitors of Pancreatic Cancer Stem Cells (A2780, Spheroid) (AID 1259357; active = well fitted curve in the direction sought with a large enough effect; an effect the other way counts as inactive or inconclusive;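 note: spheroids pre-formed over 14 days in stem cell medium on hydrogel; compound exposure lasted 48 h before the ATP luminescence read; 100% = DMSO treated cells and 0% = wells without cells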); conditions: Potency: A2780 spheroid viability
# How it was run: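 After a 4 h attachment period, compounds were pinned into wells and cultures held 48 h under standard incubator conditions. Viability was then measured as CellTiter-Glo luminescence following 10 min at room temperature.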
Structure (SMILES),"parasite growth remaining, % of DMSO control (lower = more inhibition) [1]","parasite growth, % of control (lower = inhibition) [2] [%]","growth, % of control [3]","cell viability, % of control (lower = more cytotoxic) [4]",viability (% of control) [5],Potency [6],Potency [7],Potency [8],Potency [9],Potency [10],"parasite growth, % of DMSO control [11]","remaining proliferation (% of control), lower = more inhibition [12] [%]",Potency [13],Potency [14],IC50 (viability decrease) [15],Potency [16],Potency [17]
COc1ccc(-c2oc3c(CC=C(C)C)c(OC4O[C@H](CO)[C@@H](O)[C@H](O)[C@@H]4O)cc(O)c3c(=O)c2OC2O[C@@H](C)[C@H](O)[C@@H](O)[C@@H]2O)cc1 (some centres not stated),5.99%,36.2,11.3%,68.1%,102%,inactive,inactive,26.4 µM (active),26.4 µM (active),–,–,–,–,–,–,–,–
C[C@H]1[C@H](NC(=O)C(=NOC(C)(C)C(=O)O)c2csc(N)n2)C(=O)N1S(=O)(=O)O,–,–,102%,120%,121%,inactive,inactive,inactive,–,inactive,–,–,–,–,–,–,–
CC1(C)CCC(CN2CCN(c3ccc(C(=O)NS(=O)(=O)c4ccc(NCC5CCOCC5)c([N+](=O)[O-])c4)c(Oc4cnc5[nH]ccc5c4)c3)CC2)=C(c2ccc(Cl)cc2)C1,–,–,6.5%,37.9%,24.1%,inactive,inactive,23.5 µM (active),–,–,18.2%,–,–,–,–,–,–
CN1[C@@H]2CCC[C@@H]1CC(NC(=O)c1nn(C)c3ccccc13)C2 (some centres not stated),–,–,–,97.5%,105%,–,–,–,–,–,–,–,–,–,–,–,–
CNC(=O)c1ccccc1Sc1ccc2c(C=Cc3ccccn3)n[nH]c2c1,–,–,–,311%,28.2%,–,–,–,–,–,–,–,–,–,–,–,–
COc1cc(N2CCC(N3CCN(C)CC3)CC2)ccc1Nc1ncc(Cl)c(Nc2ccccc2S(=O)(=O)C(C)C)n1,7.75%,5.51,7.64%,5.5%,2.84%,inactive,inactive,inactive,–,–,3.8%,-1.09,18.7 µM (active),0.418 µM (active),6.62 µM (active),–,–
CC[C@H]1OC(=O)[C@H](C)[C@@H](O[C@H]2C[C@@](C)(OC)[C@@H](O)[C@H](C)O2)[C@H](C)[C@@H](O[C@@H]2O[C@H](C)C[C@H](N(C)C)[C@@H]2O)[C@](C)(O)C[C@@H](C)CN(C)[C@H](C)[C@@H](O)[C@]1(C)O,24.6%,14,59%,184%,120%,inactive,inactive,–,13.2 µM (active),16.6 µM (active),33.2%,31.5,–,–,–,–,–
c1ccc2c(-c3cnn4cc(-c5ccc(N6CCNCC6)cc5)cnc34)ccnc2c1,5.98%,6.79,5.81%,3.03%,3.05%,inactive,inactive,–,inactive,inactive,4.34%,–,26.4 µM (active),26.4 µM (active),23.5 µM (active),20.9 µM (active),–
CC(C)(C)c1cc(C(=O)O)c(NC(=O)Nc2ccc3[nH]ncc3c2)s1,93.1%,–,69.6%,134%,110%,inactive,inactive,–,–,inactive,74.4%,70.8,inactive,–,inactive,–,inactive
CC[C@H]1OC(=O)[C@H](C)C(=O)[C@H](C)[C@@H](O[C@H]2O[C@H](C)C[C@H](N(C)C)[C@@H]2O)[C@](C)(OC)C[C@@H](C)C(=O)[C@H](C)[C@H]2N(CCCCn3cnc(-c4cccnc4)c3)C(=O)O[C@]12C,14.5%,32.9,–,122%,93.6%,inactive,inactive,–,16.6 µM (active),20.9 µM (active),–,–,–,–,–,–,–
CC1(C)S[C@H]2[C@H](NC(=O)[C@@H](N)c3ccc(O)cc3)C(=O)N2[C@@H]1C(=O)O,–,–,–,125%,19.4%,inactive,inactive,–,–,inactive,7.42%,–,–,–,–,–,–
COC(=O)N[C@H](C(=O)N1CCC[C@@H]1c1ncc(-c2ccc(-c3ccc(-c4cnc([C@@H]5CCCN5C(=O)[C@@H](NC(=O)OC)C(C)C)[nH]4)cc3)cc2)[nH]1)C(C)C,9.13%,–,14.2%,6.1%,28.7%,inactive,inactive,–,26.4 µM (active),26.4 µM (active),9.52%,–,–,–,–,–,–
NC1=N[C@@]2(c3cc(NC(=O)c4ccc(F)cn4)ccc3F)COC[C@@H]2CS1,–,–,–,21.6%,12.9%,inactive,inactive,–,inactive,inactive,23.2%,–,–,–,–,–,–
Cc1ccc(/C=N/NC(=O)c2ccccc2Oc2ccccc2)o1,103%,120,92%,76%,18.6%,inactive,inactive,20.9 µM (active),inactive,–,82.9%,–,–,–,–,–,–
O=c1ccn([C@@H]2O[C@H](CO)[C@H](O)[C@H]2O)c(=O)[nH]1,90.5%,99.5,–,90%,112%,inactive,inactive,–,inactive,inactive,–,–,–,–,–,–,–
CC(C)(C)C(=O)Oc1ccc2c(c1)nc(NC(=O)c1cccc([N+](=O)[O-])c1)n2CCCO,46.4%,22.2,10.6%,190%,102%,inactive,inactive,inactive,inactive,–,21.2%,53.3,inactive,–,18.7 µM (active),inactive,inactive
O=C(Nc1cccc(Br)c1)c1cccc(S(=O)(=O)N2CCCCCC2)c1,51.8%,72.2,21.1%,296%,76%,inactive,inactive,23.5 µM (active),–,–,55.6%,–,–,–,–,–,–
NC(=O)c1cnc(-c2ccc(C3(N)CCC3)cc2)c(-c2ccccc2)c1,65.3%,30,75.7%,80.1%,67%,inactive,inactive,inactive,–,–,–,–,–,–,–,–,–
CCNc1cc(NC2CCC(O)CC2)nc(Nc2ccc3c(ccn3Cc3ccccc3)c2)n1 (configuration not stated),6.69%,–,9.27%,21.8%,2.13%,inactive,inactive,–,23.5 µM (active),–,–,–,–,–,–,–,–
COc1cc(O)c2c(c1)C(=O)c1cc(C)cc(O)c1C2=O,92.9% [at 9.64 µM],–,47.7% [at 9.64 µM],154% [at 23.2 µM],101% [at 23.2 µM],inactive,inactive,–,inactive,–,81.1% [at 9.64 µM],–,–,–,–,–,–
